Assay [1] is described as follows: NCI Yeast Anticancer Drug Screen. Data for the rad50 strain (AID 155).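 Note: 0% = growth of vehicle-only cultures of the same strain.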 Particulars: S. cerevisiae rad50 strain growth inhibition; at 50.0 µM; stronger effect = higher value. In outline: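 Yeast carrying a defined DNA repair defect were exposed to test compounds, and growth was compared with vehicle-treated controls to give percent inhibition.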
Assay [2] is described as follows: NCI Yeast Anticancer Drug Screen. Data for the mec2-1 strain (AID 157). Particulars: S. cerevisiae mec2-1 strain, at 50.0 µM, stronger effect = higher value. In outline: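 Vehicle-treated cultures served as reference for growth inhibition of compound-exposed mec2-1 yeast.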
The nature of assay [3]: NCI Yeast Anticancer Drug Screen. Data for the sgs1 mgt1 strain (AID 161).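 Note: 0% = growth of cultures given vehicle only.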 As to conditions: S. cerevisiae sgs1 mgt1 strain, at 50.0 µM, stronger effect = higher value. In outline:
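Mutant yeast exposed to compound; growth scored against vehicle-only wells.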

A short description of assay [4]: NCI Yeast Anticancer Drug Screen. Data for the cln2 rad14 strain (AID 165).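 Note: 0% = growth equal to vehicle treated cultures.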 Particulars: S. cerevisiae cln2 rad14 strain, at 50.0 µM, stronger effect = higher value. Put shortly:
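Each compound was tested on cln2 rad14 yeast. Inhibition of growth was calculated against vehicle-exposed controls.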

Assay [5] in a line: NCI Yeast Anticancer Drug Screen. Data for the bub3 strain (AID 167). As to conditions: S. cerevisiae bub3 mutant strain, at 50.0 µM, stronger effect = higher value. Put shortly: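 Compounds were applied to a genetically altered yeast strain carrying a cell-cycle control defect. Growth inhibition was scored against vehicle-treated controls.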
Assay [6] in a line: NCI Yeast Anticancer Drug Screen. Data for the mlh1 rad18 strain (AID 175). Particulars: S. cerevisiae mlh1 rad18 strain growth inhibition; at 50.0 µM; stronger effect = higher value. Put shortly:
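Vehicle-treated cultures served as the reference for growth inhibition in a yeast strain carrying DNA damage repair alterations exposed to each compound.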

Compounds without any hit were thinned out: in the full panel of roughly 79,000, 15% have a hit. A number with no mark means an inactive call. Active and inactive are the calls of the source. Cut-off read from the data, not from the text of the source: active = growth inhibition above about 70%; inactive = the rest. *1 amine or outer side, *2 acyl side, *3 side chain or, on linkers, in order; H or OH if unused. Where a SMILES comes first, the peptide text is derived from it. [ ]: non-standard residue; d: D form. X12 = NC(N)=NCC(O)CC(N[*:1])C(=O)[*:2]; Orn = NCCC[CH](N)C(=O)O

Consider `C[n+]1ccccc1/C=C/c1cccc([N+](=O)[O-])c1`, for which the growth inhibition in assay [1] was -17.6%; in assay [2], -2.7%; in assay [3] it was -1.3%; in assay [4], -28.8%; in assay [5], 7.8%; in assay [6], 1.9%.
With `CC(O)C(NC(=O)C(CCCN)NC(=O)C(CC(O)CN=C(N)N)NC(=O)C(N)CCCN=C(N)N)C(=O)NC(CCCN)C(=O)NC(CC(O)CN=C(N)N)C(=O)NC(Cc1ccc(O)cc1)C(=O)O` (stereo not given) (tested in a mixture with another compound) (H-R[X12][Orn]T[Orn][X12]Y-OH; configuration not given here), the growth inhibition in assay [1] is 39.6%; in assay [2], -3.3%; in assay [3], 19.5%; in assay [4], 8.45%; in assay [5], 27.9%; in assay [6], 38.1%.
Consider `C/C(CC(c1ccccc1)c1ccccc1)=N\Nc1ccc([N+](=O)[O-])cc1[N+](=O)[O-]`, for which the growth inhibition in assay [1] is 13.4%; in assay [2], 3.95%; in assay [3], 14.4%; in assay [4], 19.2%; in assay [5] it was 7.4%; in assay [6] it was 8.55%.
For the molecule `COC(=O)c1cc(-c2ccccc2Cl)n2c(N)nnc2n1`, the growth inhibition in assay [1] is 21.6%; in assay [2], -3.1%; in assay [3], 32.6%; in assay [4] it was -6.2%; in assay [5] it was -20.3%; in assay [6] it was 7.1%.
Turning to `CC(=O)OC(COC(c1ccccc1)(c1ccccc1)c1ccccc1)C(OC(C)=O)C(COC(c1ccccc1)(c1ccccc1)c1ccccc1)OC(C)=O` (stereo not given), the growth inhibition is -25.9% in assay [1]; -8.4% in assay [2]; -22.5% in assay [3]; -18.8% in assay [4]; -6.6% in assay [5]; -15.1% in assay [6].
For the molecule `Nc1ccc2ccc3ccccc3c2c1`, the growth inhibition in assay [1] is 50.8%; in assay [2], 5.6%; in assay [3], 43.4%; in assay [4] it was 31.8%; in assay [5], 27.5%; in assay [6], 44.2%.
For the molecule `COc1cc(C2OCC3C(c4ccc(O)c(OC)c4)OCC23)ccc1O` (stereo not given), the growth inhibition in assay [1] was 6%; in assay [2], -20.4%; in assay [3], 10.9%; in assay [4] it was 23.4%; in assay [5], 0.2%; in assay [6] it was 14.6%.
As to `O=C(O)C(Br)C1(Br)c2ccccc2-c2ccccc21` (stereo not given), the growth inhibition is 99.3% (active) in assay [1]; 99.7% (active) in assay [2]; 99.7% (active) in assay [3]; 95.4% (active) in assay [4]; 97.3% (active) in assay [5]; 99.6% (active) in assay [6].
As for `CCOC(CN=Cc1ccc2c(c1)Sc1ccccc1O2)OCC`, the growth inhibition is 73.1% (active) in assay [1]; 46.1% in assay [2]; 88.2% (active) in assay [3]; 55.2% in assay [4]; 64.8% in assay [5]; 89.5% (active) in assay [6].
Take `COc1cc2nncc(Sc3cnnc4ccccc34)c2cc1OC`: the growth inhibition is 19.1% in assay [1]; 29.6% in assay [2]; 18.6% in assay [3]; 13.3% in assay [4]; 36% in assay [5]; 35.6% in assay [6].
`CCC[CH2][Sn]1([CH2]CCC)[O]C2C(CO)OC(n3c(Br)c(C(N)=O)c4c(N)ncnc43)C2[O]1` (stereo not given): the growth inhibition in assay [1] is 98.3% (active); in assay [2], 98.4% (active); in assay [3], 98.7% (active); in assay [4], 97.5% (active); in assay [5] it was 97.5% (active); in assay [6], 98.5% (active).
For `O=C(c1ccccc1)C(O)(c1ccccc1)C1CCCC/C1=N\N(c1ccccc1)c1ccccc1` (stereo not given), the growth inhibition is 37% in assay [1]; 31.4% in assay [2]; 29.9% in assay [3]; 32.7% in assay [4]; -20.4% in assay [5]; 37.3% in assay [6].
With `[N-]=[N+]=Nc1nc2c(N)ncnc2n1C1OC(CO)C(O)C1O` (stereo not given), the growth inhibition is 23.4% in assay [1]; 16.4% in assay [2]; 6.15% in assay [3]; -22.8% in assay [4]; -1.35% in assay [5]; 20.9% in assay [6].
On to `CC(=O)OC1=C(C)C2=C3OC(=O)C(C)=C3CC[C@@]2(C)[C@@H](Cl)[C@@H]1Cl`, for which the growth inhibition in assay [1] is 40.9%; in assay [2], -45.9%; in assay [3], -2.6%; in assay [4], -5.85%; in assay [5] it was -15.2%; in assay [6] it was -57.9%.
Regarding `Brc1ccc(-c2nnc(-c3ccc(Br)cc3)o2)cc1`, the growth inhibition is 14.8% in assay [1]; -4.6% in assay [2]; -0.8% in assay [3]; -4.7% in assay [4]; 0.25% in assay [5]; 1.4% in assay [6].
As to `Cc1ccc(/C(O)=C/C(=O)C(=O)NN=C(c2ccccc2)c2ccccc2)cc1`, the growth inhibition in assay [1] is 5.9%; in assay [2], -11.9%; in assay [3] it was 26.8%; in assay [4] it was 4.85%; in assay [5], 20.3%; in assay [6], -1.85%.
As to `CCCCOC(=O)C12CCCCC1O2` (stereo not given), the growth inhibition in assay [1] is -29.1%; in assay [2], -29.9%; in assay [3] it was -12.8%; in assay [4], 2.55%; in assay [5], -29.1%; in assay [6], -0.55%.
With `CS(=O)(=O)Oc1c(Cl)cc(Cl)c2cccnc12`, the growth inhibition in assay [1] was 7.8%; in assay [2], -1.1%; in assay [3], -3.75%; in assay [4], -13.7%; in assay [5], 1.2%; in assay [6], 11.2%.
Regarding `C(#CC[P+](c1ccccc1)(c1ccccc1)c1ccccc1)C[P+](c1ccccc1)(c1ccccc1)c1ccccc1`, the growth inhibition in assay [1] was -24.1%; in assay [2], -16.4%; in assay [3], 0.2%; in assay [4], 3.55%; in assay [5], -5.4%; in assay [6] it was -10.4%.
Consider `Cc1cc2c(=O)cc(-c3ccc(O)cc3)oc2c(C(=O)O)c1C`, for which the growth inhibition in assay [1] was 2.7%; in assay [2], -4.45%; in assay [3], 14.3%; in assay [4] it was 24.8%; in assay [5] it was 0.6%; in assay [6] it was 4.4%.
